Screening data from PubChem BioAssay.
This is a sample that favours compounds with a hit; in the whole collection about 4.6% have one here.
TIM10 inh = TIM10 yeast growth inhibition; S. cerevisiae TIM10 strain growth, BacTiter-Glo luminescence, 24 h; inhibition, % at 10 µM; actives 1.4% (n = 330,000);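 active means inhibition of 40% or more at the single tested concentration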;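 further: wild-type TIM10 isogenic control strain grown at permissive 25 °C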
SKKanGAS inh = blocks kanamycin growth of S. pyogenes SKKanGAS strain. actives 1.3% (n = 300,000). BacTiter-Glo, 6 h. inhibition, % at 7.5 µM;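 active means mean replicate score, as percent of positive control median, at least 50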;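 further: strain carries kanamycin resistance gene driven by streptokinase promoter and grows in 40 µg/ml kanamycin; loss of luminescence reflects streptokinase promoter inhibition or plain growth inhibition; 0% = median of DMSO wells and 100% = positive control at its reference dose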
tim10-1 inh = growth inhibitors of tim10-1 mutant yeast | S. cerevisiae tim10-1 ts strain growth, BacTiter-Glo, 24 h | inhibition, % at 20 µM | actives 2.2% (n = 330,000) | AID 463190;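 active means inhibition of at least 40%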;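 further: mutant grown at 25 °C; 0% = DMSO wells with yeast and 100% = wells holding no yeast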
NALP3 yeast inh = NALP3 inhibition in yeast | Yeast reconstituted NLRP3/ASC/caspase-1, beta-gal luminescence, 24 h | inhibition, % at 10 µM | actives 0.39% (n = 330,000) | AID 2825;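 active means inhibition of 50% or more; inactive means inhibition below 50%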;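 further: plate controls were induced DMSO wells for no effect and uninduced yeast grown without galactose for full effect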
PfHsp90 yeast 2 = reduces growth (ATP signal) of yeast expressing P. falciparum Hsp90; S. cerevisiae expressing PfHsp90, BacTiter-Glo ATP, 48 h; yeast lacking PDR1 and PDR3 efflux regulators; inhibition, % at 9.4 µM; actives 0.32% (n = 310,000); AID 504621;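 active means every replicate shows inhibition above about 80%, whatever the replicate mean, limit read from the data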;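 further: 0% = DMSO neutral controls and 100% = 20 µM radicicol positive controls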
tim23-1 inh = growth inhibitors of tim23-1 mutant yeast | S. cerevisiae tim23-1 growth, BacTiter-Glo luminescence, 24 h | inhibition, % at 20 µM | AID 463212 | actives 1.3% (n = 330,000);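 active means growth inhibition of the mutant yeast at or above 50%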;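 further: temperature-sensitive mutant grown at 25 °C; plate controls were DMSO-treated mutant yeast for no effect and medium wells lacking yeast for full effect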
TIM10 conf = confirmation of TIM10 yeast growth inhibitors. shares compounds with TIM10 inh. S. cerevisiae tim10 strain growth, BacTiter-Glo luminescence, 24 h. inhibition, % at 10 µM. actives 63% (n = 4,600). AID 463215;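 active means inhibition of yeast growth at or above a set limit in either of two replicates at 10 µM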;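 further: this counterscreen used the strain with wild-type TIM10; 0% = yeast with DMSO and 100% = medium wells lacking yeast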
Starred values were filed as active, the others as inactive; nt = no result shown.

SMILES	TIM10 inh	SKKanGAS inh	tim10-1 inh	NALP3 yeast inh	PfHsp90 yeast 2	tim23-1 inh	TIM10 conf
O=C(NC1CCCC1)C(c1ccc(F)cc1)N(Cc1ccc(Cl)cc1)C(=O)CCl (stereo unspecified)	42*	-2	32	-3	-33	46	43*
COc1ccc(/C=C(/C(=O)Nc2ccccc2C(=O)N2CCCC2)c2ccccc2)cc1	43*	7	34	-6	nt	30	28
FC(F)(F)c1cccc(NC(=S)NCc2ccccc2)c1	47*	28	35	-1	27	32	49*
O=C1OCCC1Sc1nc2ccccc2c(=O)n1-c1ccc(F)cc1 (stereo unspecified)	3	-12	19	-4	15	7	nt
CC(=O)N=c1n(C)c2ccccc2n1CCOc1ccccc1	-13	-3	10	16	20	21	nt
O=C(Nc1ccncc1)c1cn(-c2ccccc2)nc1-c1cccs1	44*	6	34	22	nt	17	53*
CCCCN1CC(=O)N2[C@H](c3ccc(Cl)cc3)[C@@H]3C(=O)N(CC)C(=O)[C@@H]3[C@]2(C)C1=O	53*	-3	-1	15	1	-10	-7
CN1/C(=C\C(=O)COC(=O)c2ccc([N+](=O)[O-])o2)C(C)(C)c2ccccc21	65*	19	16	24	nt	-290	75*
CSc1nc(Oc2ccc(=O)n(C)n2)nc(N(C)C)n1	-9	-6	-18	10	11	-9	nt
COC(=O)Cc1ccc(NC(=S)N2CCN(c3cc(Cl)ccc3C)CC2)cc1	5	6	2	10	5	11	nt
CCOC(=O)c1cccc(NC(=O)c2ccco2)c1	46*	-4	29	39	-3	45	26
CC(c1ccco1)N(C(=O)c1ccccc1NS(=O)(=O)c1ccc(Cl)cc1)c1ccccn1 (stereo unspecified)	45*	-1	36	24	-5	43	41*
CS(=O)(=O)Nc1nc2n(n1)C(c1ccccc1)CC(c1ccccc1)N2 (stereo unspecified)	-9	-12	0	10	-10	-3	nt
O=C(Nc1nnc(-c2cccs2)o1)c1ccc(S(=O)(=O)N2CCOCC2)cc1	10	7	18	2	7	-2	nt
CCOC(=O)Cc1csc(N/N=C\c2cccc(Br)c2)n1	28	14	23	-2	-64	13	nt
Nc1nc(SCc2ccccc2)c2ncn(C3CCCCC3)c2n1	nt	nt	nt	nt	11	nt	nt
CCSc1nnc(NC(=O)c2cc(C)nc3ccccc23)s1	3	22	19	21	-8	-4	nt
COc1cc(CC(=O)OCC(=O)Nc2cc([N+](=O)[O-])ccc2Cl)cc(OC)c1OC	-3	1	7	11	5	21	nt
CC(C)(C)SCCNS(=O)(=O)c1ccc(Cl)cc1	7	-3	32	16	-7	38	nt
N/C(=N\OC(=O)c1cccc(Cl)c1)c1cccnc1	21	0	16	-13	13	39	nt
O=C(Nc1ccncc1)C1CCC(CNS(=O)(=O)c2cccc3nsnc23)CC1 (stereo unspecified)	-18	0	5	-2	6	12	nt
COC(=O)c1cc(S(=O)(=O)N2CCN(c3ccccc3)CC2)c[nH]1	-3	-2	-11	10	9	0	nt
C=CCn1c(SCC(=O)N(CC)C2CCS(=O)(=O)C2)nc2cc(C(=O)O)ccc2c1=O (stereo unspecified)	-2	nt	24	2	nt	3	nt
COc1ccccc1NC(=O)Nc1cc(F)ccc1F	46*	3	29	13	-15	40	9
Cc1ccc(S(=O)(=O)N2[C@@H](c3ccc(Br)cc3)C(C(=O)O)=CC[C@H]2c2cccs2)cc1	96*	nt	12	22	-22	12	5
CCOC(=O)N1CCC(NC(=O)c2ccc(CS(=O)(=O)c3ccccc3C)o2)CC1	-1	-5	-2	-3	4	-1	nt
Cc1ccc(CNC(=O)c2cn(C3CCCCC3)c(=O)c3c2c2ccccc2n3C)o1	43*	20	26	7	-30	26	-10
